# Results filed as inconclusive are left out. Entries that show only a call come without a potency. Activity calls are given as the source filed them. The call rests on the fitted dose curve; in most records, active means well fitted inhibition curve with a large enough effect; inconclusive means small, poorly fitted or top-dose-only effect; inactive means flat fitted curve, though single readings scatter.
# Molecular target: Aldehyde dehydrogenase, mitochondrial (Homo sapiens) (UniProt P05091)
# Test: qHTS for Inhibitors of the Aldehyde Dehydrogenase Family (ALDH2) Primary screen (AID 2061308); further: nearly all actives have a fitted effect of over 55% in size
# Details: ALDH2 enzyme inhibition qHTS, 1536-well; series mostly up to 56 µM
SMILES,Potency,"activity change, negative = inhibition"
O=C(Nc1ccc(Cl)c(Cl)c1)Nc1nnc(N2CCNCC2)s1,inactive,
O=S(=O)(c1cccc(C(F)(F)F)c1)N1CCN(S(=O)(=O)c2ccc3c(c2)OCCO3)CC1,inactive,
COc1cc(OC)cc(C2=Nn3c(nnc3-c3ccccc3OC)SC2)c1,inactive,
Cc1cc(C)nc(NC(=S)N2CCN(c3cnccn3)CC2)c1,inactive,
COc1cc(O)c(C(CC(=O)N2CCCC(c3ccccc3)C2)c2ccc3c(c2)OCO3)c(OC)c1 (stereo not drawn),inactive,
CC1(C)CCc2cc(S(=O)(=O)N3CCN(S(=O)(=O)c4c(F)cccc4F)CC3)ccc2O1,inactive,
Cc1cc2c(s1)c1cnn(Cc3cc(F)c(Cl)cc3Cl)c(=O)c1n2C,inactive,
Fc1cccc(CNc2ncnc3ccc(-c4ccc5c(c4)OCO5)cc23)c1,inactive,
Cc1nnc(-c2cnn(C)c2)n1CCCn1ccnc1,inactive,
Cc1ccc(NS(=O)(=O)c2ccc3c(c2)CCC(=O)N3)cc1F,inactive,
CNC(=O)c1ccc(-c2cnc3cnc(C(=O)N(C)c4ccc(Cl)cc4)cn23)cc1,inactive,
Cc1nc(N2CCOCC2)c2nc(-c3ccccc3)n(CCCN3CCCCC3C)c2n1 (stereo not drawn),inactive,
COc1cc(OC)cc(C2=Nn3c(nnc3-c3cccc(OC)c3)SC2)c1,inactive,
Cc1cnc(-c2ccccc2C(C)C)nc1NCc1ccc(-c2cccc(S(N)(=O)=O)c2)cc1,inactive,
N#Cc1cccc(-c2csc(N3CCC(C(N)=O)CC3)n2)c1,inactive,
CN(C)c1cnc2c(O)cccc2c1,inactive,
CCC(=O)NC(c1cccs1)c1cc(Cl)c2cccnc2c1O (stereo not drawn),inactive,
O=C1CCCC2=C1C(c1[nH]ncc1Cl)NC(=NCCc1cccnc1)N2 (stereo not drawn),inactive,
C[C@@H]1O[C@@H](O[C@H]2[C@H](OC(=O)[C@]34CCC(C)(C)C[C@H]3C3=CCC5[C@@]6(C)C[C@H](O)[C@H](O[C@@H]7O[C@H](CO)[C@@H](O[C@@H]8O[C@H](CO)[C@@H](O)[C@H](O)[C@H]8O)[C@H](O)[C@H]7O)[C@@](C)(CO)C6[C@H](O)C[C@@]5(C)[C@]3(C)C[C@H]4O)OC[C@H](O)[C@@H]2O)[C@H](O)[C@H](O)[C@H]1O[C@@H]1OC[C@@H](O)[C@H](O[C@@H]2OC[C@](O)(CO)[C@H]2O)[C@H]1O (stereo partly drawn),,-1.66% [at 11.2 µM] (inactive)
Cc1cc(N2C(=O)c3ccccc3C2=O)no1,inactive,
Cc1ccc(NS(=O)(=O)c2cc3c(cc2F)NC(=O)CC3)cc1Cl,inactive,
O=S(=O)(c1ccc2c(c1)OCCO2)N1CCN(S(=O)(=O)c2ccco2)CC1,inactive,
COC(=O)c1cc(F)c(S(=O)(=O)N2CCN(S(=O)(=O)c3ccc4c(c3)OCCO4)CC2)cc1F,inactive,
